Structures are written as SMILES. Active and inactive are the calls of the source.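 How the source made its calls: active means z-score of at least 1.8 in each of two replicates, scored against plate mean and spread of sample wells; inactive means the rest.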

This assay in a line: viability rescue of complex I mutant cybrids, primary screen, cell-based, galactose medium, ATP luminescence (AID 1645843).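 Further: positive z means more ATP and so rescue of galactose-driven cybrid death.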 The following applies: complex I mutant cybrid cells, 72 h, stronger effect = higher value.
On to `CCCCCN1C(=O)C2(CCN(C(=O)N3CCCC3)CC2)Nc2ccccc21`, for which the z-score was -1.2 (inactive).
The result for `CCCCC(CO)NC(C)CCc1ccc(O)cc1` (stereo not given) reads -0.565 (inactive); that for `Cc1ccc2c(C(=O)N3CCCCC3)cc(-c3cnn(C(C)C)c3)nc2c1`, -0.385 (inactive).
The result for `CCCc1noc(CN(C)C(=O)CCc2ccc(C)c(C)c2)n1` reads -0.575 (inactive); that for `CCCN1CCC(N2CCC(n3cc(-c4ccccc4)nn3)CC2)CC1`, 0.325 (inactive); that for `CC(CCN1CCC(Cn2cc(CCO)nn2)CC1)CC(C)(C)C` (stereo not given), -0.27 (inactive).
The result for `COc1ccc(F)cc1-c1ccc2ccccc2n1` reads -0.15 (inactive).
Take `Cc1nn(C)cc1-c1ccnc(NC(CC(C)(C)C)c2cccnc2)n1` (stereo not given): the z-score was 1.75 (inactive).
As to `Cc1cc(NC(=O)Cn2ccc(-c3ccsc3)n2)n(-c2ccccn2)n1`, the z-score was 1.83 (inactive).
With `CC(=O)c1c(C)nn(CC(=O)Nc2ccnn2C2CCCCC2)c1C`, the z-score is 0.2 (inactive).
The result for `CC(C)(C)c1cn(C2CCN(C(=O)CC3CCCCCC3)CC2)nn1` reads -0.225 (inactive); that for `Cn1ccnc1C(=O)c1cccc(-c2ccccc2Cl)c1`, -0.515 (inactive); that for `CCC1CN(C(=O)c2cc(-c3cnn(C)c3)nc3c(C)c(C)ccc23)CCO1` (stereo not given), 3.04 (active).
The result for `COc1cccc(-n2cc(-c3ccnc(N(C)CCn4ccnc4)n3)cn2)c1` reads 1.84 (inactive); that for `CC(C)=CCC/C(C)=C/CNCCCc1ccncc1`, -0.52 (inactive); that for `CCC1(CC)CC1C(=O)N1CCC(n2cc(C(C)(C)O)nn2)CC1` (stereo not given), -0.515 (inactive).
In the case of `N#Cc1ccc(C(=O)N2CCNC(=O)C2Cc2ccccc2)cc1` (stereo not given), the z-score was -0.47 (inactive).
The result for `CCCCc1cn(C2CCN(C(=O)C3CC3(CC)CC)CC2)nn1` (stereo not given) reads 0.39 (inactive); that for `CCCCC(CC)CN1CCc2[nH]nc(C3CC3)c2C1` (stereo not given), -0.03 (inactive); that for `Cc1ccc(-c2ccn(CC(=O)Nc3nn(C)c4ccccc34)n2)s1`, 2.7 (active).
The result for `c1coc(-c2nc3c(cnn3Cc3cccs3)[nH]2)c1` reads -0.74 (inactive); that for `CCCc1cn(C2CCN(C(=O)CC3CC(C)(C)NC(C)(C)C3)CC2)nn1`, -0.53 (inactive); that for `Clc1ccc(C(Cn2ccnc2)OCc2csc3c(Cl)cccc23)c(Cl)c1` (stereo not given), 0.155 (inactive).
With `COc1ccc(C(C)=O)c(OC2(C(=O)O)CCSCC2)c1`, the z-score is -0.58 (inactive).
Regarding `Cc1c(C(=O)N2CCSCC2)c(-c2ccccc2)nn1-c1ccccc1`, the z-score was 1.96 (inactive).
Consider `COc1ccccc1N1CCN(C(=O)Nc2n[nH]c(Cc3ccccc3)n2)CC1`, for which the z-score is -0.935 (inactive).
On to `O=C(NC(Cn1cccn1)c1ccccc1)c1ccc2nccnc2c1` (stereo not given), for which the z-score is 1.25 (inactive).
For the molecule `Cc1nn(C)c(C)c1-c1ccnc(N2CCC(C(=O)NCc3ccccn3)CC2)n1`, the z-score is 1.16 (inactive).
In the case of `Cc1cc(CN2CCC(Cc3ccc(F)cc3)CC2)n(C)n1`, the z-score was 0.225 (inactive).
The result for `COc1cc(OC2(C(=O)O)CCSCC2)ccc1CN1CCCNCC1` reads -0.23 (inactive).
The result for `CC(CCN1CCC(n2cc(CO)nn2)CC1)CC(C)(C)C` (stereo not given) reads -0.48 (inactive); that for `Cc1ccccc1-n1cc(-c2ccnc(NCc3nnc4n3CCCC4)n2)cn1`, -0.305 (inactive).
Take `O=C(Nc1cccc(N2CCCC2=O)c1)c1cc(C(F)(F)F)ccc1Cl`: the z-score is -0.405 (inactive).
The result for `Cc1nsc(NC(=O)N2CCCCC2c2ccc(F)cc2)n1` (stereo not given) reads -0.445 (inactive).
Take `Cc1ccccc1-c1noc(C2CC(C(C)C)=NO2)n1` (stereo not given): the z-score is 1.73 (inactive).
With `COc1cccc(CN2CCN(C(=O)c3cc4cc(OC)ccc4[nH]3)CC2=O)c1`, the z-score is -0.41 (inactive).
`COc1cccc(OC)c1-c1noc(CCN2C(=O)COc3ccccc32)n1`: the z-score was 1.39 (inactive).
With `COc1ccc(C(=O)N2CCNC(=O)C2Cc2ccccc2)cc1F` (stereo not given), the z-score is -0.505 (inactive).
The result for `Cc1ccc(C)c(-c2c(C)sc3ncn(C4CCN(C)C4=O)c(=O)c23)c1` (stereo not given) reads 0.12 (inactive); that for `CCCCc1cc(=O)[nH]c(-c2ccc(CN(C)CCOC)cc2)n1`, -0.415 (inactive).

Values taken from PubChem BioAssay.
